In the supplement of paper PMC12669032:

Legend:
Test in all cases: growth AUC relative to DMSO control (median of replicates) (fraction); higher = more growth (less inhibition), active = hit call of the paper
Settings in all cases: 20 µM; 24 h;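 active = AUC reduced over 20% with Padj below 0.05 in at least 2 of 3 replicates; inactive = otherwise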
[1] = system: Akkermansia muciniphila
Procedure, shortened: (§1)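 Three biological replicates, each grown on a separate day, were combined as a median for every value. In each, a gut bacterial monoculture in mGAM started at OD600 0.05 and grew anaerobically at 37 °C with 20 µM compound (1% DMSO), with OD600 read hourly over 24 h. Area under the growth curve was normalised against the plate median of solvent-only wells, or against row and column medians on the industrial chemical plate, after the minimum OD was set to 0.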

[2] = system: Bacteroides caccae
Procedure, shortened: as §1

[3] = system: Bacteroides clarus
Procedure, shortened: as §1

[4] = system: Bacteroides dorei
Procedure, shortened: as §1

[5] = system: Bacteroides stercoris
Procedure, shortened: as §1

[6] = system: Bacteroides thetaiotaomicron
Procedure, shortened: as §1

[7] = system: Bacteroides uniformis
Procedure, shortened: as §1

[8] = system: Bifidobacterium longum subsp. longum
Procedure, shortened: as §1

[9] = system: Clostridium difficile
Procedure, shortened: as §1

[10] = system: Collinsella aerofaciens
Procedure, shortened: as §1

Measured: growth AUC

O=[N+]([O-])NC1=NCOCN1Cc1cnc(Cl)s1
inactive: [1] 1.23 | [2] 0.994 | [3] 1.04 | [4] 1.01 | [5] 1.19 | [6] 0.979 | [7] 0.964 | [8] 0.917 | [9] 0.999 | [10] 0.971

CCCCCCCC(=O)Oc1c(I)cc(C#N)cc1I
inactive: [1] 1.1 | [2] 0.886 | [3] 0.864 | [4] 0.962 | [5] 1.1 | [6] 0.951 | [7] 0.88 | [8] 1.03 | [9] 0.998 | [10] 0.989

COC(=O)C(C)N(C(=O)c1ccco1)c1c(C)cccc1C (stereo not given)
inactive: [1] 1.07 | [2] 0.872 | [3] 0.984 | [4] 0.85 | [5] 0.985 | [7] 0.88 | [8] 1.1 | [9] 0.941 | [10] 0.913
active: [6] 0.727

Oc1ccc(Cl)cc1Cc1cc(Cl)ccc1O
inactive: [4] 0.765 | [10] 0.878
active: [1] 0.202 | [2] 0.416 | [3] 0.154 | [5] 0.00782 | [6] 0.359 | [7] 0.163 | [8] 0.598 | [9] 0.633

Cc1c(COC(=O)[C@@H]2[C@H](/C=C(\Cl)C(F)(F)F)C2(C)C)cccc1-c1ccccc1
inactive: [1] 0.924 | [2] 0.971 | [3] 0.998 | [4] 1.01 | [5] 0.972 | [6] 0.974 | [7] 1.01 | [8] 0.923 | [9] 1.02 | [10] 0.928

CC(C)[C@@H](Nc1ccc(C(F)(F)F)cc1Cl)C(=O)OC(C#N)c1cccc(Oc2ccccc2)c1 (stereo not given in full)
inactive: [1] 1.09 | [2] 1.02 | [3] 1.04 | [4] 1.04 | [5] 1.01 | [6] 0.994 | [7] 1.01 | [8] 1.02 | [9] 1.04 | [10] 0.933

CCOP(=S)(Oc1ccc([N+](=O)[O-])cc1)c1ccccc1 (stereo not given)
inactive: [1] 1.06 | [2] 0.961 | [3] 1.02 | [4] 0.972 | [5] 1.11 | [6] 1.01 | [7] 0.919 | [8] 1.02 | [9] 1.03 | [10] 0.996

O=S1OCC2C(CO1)C1(Cl)C(Cl)=C(Cl)C2(Cl)C1(Cl)Cl (stereo not given)
inactive: [1] 1.08 | [2] 1 | [3] 0.962 | [4] 0.999 | [5] 0.779 | [6] 0.976 | [7] 0.874 | [8] 1.04 | [9] 0.992 | [10] 0.971

CCCN(CCCl)c1c([N+](=O)[O-])cc(C(F)(F)F)cc1[N+](=O)[O-]
inactive: [1] 1.01 | [2] 0.977 | [3] 0.95 | [4] 0.94 | [5] 0.93 | [6] 0.918 | [7] 0.927 | [8] 1.07 | [9] 0.995 | [10] 0.961

COc1c(Cl)ccc(Cl)c1Cl
inactive: [1] 1.02 | [2] 0.971 | [3] 0.985 | [4] 0.995 | [5] 1.19 | [6] 1.01 | [7] 0.99 | [8] 1.04 | [9] 1.01 | [10] 0.98

Cc1cc(C2CC2)nc(Nc2ccccc2)n1
inactive: [1] 0.934 | [2] 0.979 | [3] 0.939 | [4] 0.916 | [5] 0.756 | [6] 0.903 | [7] 0.981 | [8] 1.04 | [9] 0.959 | [10] 0.953

O=C1OCC2C1C1(Cl)C(Cl)=C(Cl)C2(Cl)C1(Cl)Cl (stereo not given)
inactive: [1] 1.09 | [2] 0.965 | [3] 0.991 | [4] 0.987 | [5] 0.871 | [6] 1.04 | [7] 1.01 | [8] 1.06 | [9] 0.987 | [10] 0.926

COC(=O)C(C)Oc1ccc(Oc2ccc(Cl)cc2Cl)cc1 (stereo not given)
inactive: [1] 0.924 | [2] 0.963 | [3] 0.951 | [4] 1.04 | [5] 0.795 | [6] 0.986 | [7] 0.963 | [8] 0.919 | [9] 1.01 | [10] 0.958

CNC(=O)Oc1ccccc1OC(CCl)OC (stereo not given)
inactive: [1] 1.17 | [2] 0.941 | [3] 1.06 | [4] 0.955 | [5] 1.23 | [6] 1.02 | [7] 0.982 | [8] 1.02 | [9] 1.03 | [10] 1.07

ClC1=C(Cl)[C@]2(Cl)[C@@H]3[C@@H]4C[C@@H]([C@H]5O[C@@H]45)[C@@H]3[C@@]1(Cl)C2(Cl)Cl
inactive: [1] 0.945 | [2] 0.98 | [3] 1.01 | [4] 1 | [5] 0.947 | [6] 0.967 | [7] 0.979 | [8] 1.02 | [9] 0.973 | [10] 0.989

C[C@@H](Oc1ccc(Oc2cnc3cc(Cl)ccc3n2)cc1)C(=O)O
inactive: [1] 1.07 | [2] 0.938 | [3] 1.05 | [4] 1 | [5] 1.29 | [6] 0.986 | [7] 0.988 | [8] 0.964 | [9] 0.989 | [10] 0.976

CCOC(=O)CC(SP(=S)(OC)OC)C(=O)OCC (stereo not given)
inactive: [1] 1.13 | [2] 0.953 | [3] 1 | [4] 0.881 | [5] 0.982 | [6] 0.977 | [7] 0.965 | [8] 1.09 | [9] 0.845 | [10] 0.955

O=P(OC(CCl)CCl)(OC(CCl)CCl)OC(CCl)CCl
inactive: [1] 1.09 | [2] 0.845 | [3] 0.999 | [4] 0.87 | [5] 1.3 | [6] 0.947 | [7] 0.868 | [8] 1.05 | [9] 0.9 | [10] 0.948

CCOP(=O)(OCC)Oc1ccc([N+](=O)[O-])cc1
inactive: [1] 0.962 | [2] 1.03 | [3] 0.999 | [4] 1.01 | [5] 1.08 | [6] 1.01 | [7] 1 | [8] 1.15 | [9] 1.03 | [10] 1.05

CCNc1nc(NC(C)C)nc(OC)n1
inactive: [1] 1.15 | [2] 0.971 | [3] 1.02 | [4] 0.941 | [5] 1.03 | [6] 1 | [7] 0.969 | [8] 1.01 | [9] 0.981 | [10] 0.962

CC(C)N(C(=O)COc1nnc(C(F)(F)F)s1)c1ccc(F)cc1
active: [1] 0.411
inactive: [2] 1.05 | [3] 1.02 | [4] 0.996 | [5] 0.973 | [6] 0.952 | [7] 0.907 | [8] 1.03 | [9] 0.955 | [10] 1.01

Nc1ccc(Cl)cc1
inactive: [1] 1.01 | [2] 1.03 | [3] 1.02 | [4] 1 | [5] 1.03 | [6] 1.05 | [7] 1.02 | [8] 1.04 | [9] 1 | [10] 0.972

Clc1cc(Cl)c(Cl)cc1Cl
inactive: [1] 1.01 | [2] 0.997 | [3] 0.987 | [4] 0.981 | [5] 1.14 | [6] 0.982 | [7] 1.01 | [8] 1.07 | [9] 0.98 | [10] 1.01

Cc1occc1C(=O)Nc1ccccc1
inactive: [1] 0.899 | [2] 1 | [3] 0.958 | [4] 1.04 | [5] 0.952 | [6] 1.02 | [7] 1 | [8] 1.02 | [9] 1.05 | [10] 0.959

CCOP(=S)(OCC)Oc1ccc2c(C)c(Cl)c(=O)oc2c1
inactive: [1] 1.1 | [2] 0.952 | [3] 0.957 | [4] 0.98 | [5] 0.891 | [6] 0.934 | [7] 0.95 | [8] 0.968 | [9] 1 | [10] 1

CCC(C)(C)C(=O)OC1=C(c2ccc(Cl)cc2Cl)C(=O)OC12CCCCC2
inactive: [1] 1.03 | [2] 1 | [3] 0.975 | [4] 0.976 | [5] 0.978 | [6] 0.946 | [7] 0.911 | [8] 0.99 | [9] 0.973 | [10] 0.987

CCOC(=O)C(C)OC(=O)c1cc(Oc2ccc(C(F)(F)F)cc2Cl)ccc1[N+](=O)[O-] (stereo not given)
inactive: [1] 0.88 | [2] 0.95 | [3] 0.931 | [4] 0.985 | [5] 0.992 | [6] 0.987 | [7] 0.966 | [8] 0.947 | [9] 0.978 | [10] 0.857

CCS(=O)c1c(C#N)nn(-c2c(Cl)cc(C(F)(F)F)cc2Cl)c1N (stereo not given)
inactive: [1] 0.952 | [2] 1.04 | [3] 0.996 | [4] 1.01 | [5] 1.04 | [6] 0.961 | [7] 0.959 | [8] 1.01 | [9] 1.02 | [10] 1.01

O=[N+]([O-])c1ccc(Oc2ccc(Cl)cc2Cl)cc1
inactive: [1] 1.09 | [2] 0.959 | [3] 0.971 | [4] 0.973 | [5] 1.09 | [6] 0.99 | [7] 0.931 | [8] 0.972 | [9] 0.97 | [10] 0.998

CC(C)C1(C)N=C(c2nc3ccccc3cc2C(=O)O)NC1=O (stereo not given)
inactive: [1] 0.971 | [2] 1.01 | [3] 1.02 | [4] 0.957 | [5] 1.03 | [6] 0.992 | [7] 1.01 | [8] 0.967 | [9] 0.958 | [10] 0.962

C=CC(N)=O
inactive: [1] 1.01 | [2] 0.985 | [3] 1 | [4] 0.963 | [5] 0.983 | [6] 0.99 | [7] 1.01 | [8] 0.875 | [9] 1.01 | [10] 1.01

O=C(NC(=O)c1c(F)cccc1F)Nc1ccc(CO/N=C(\c2ccc(Cl)cc2)C2CC2)cc1
inactive: [1] 1.02 | [2] 0.994 | [3] 0.955 | [4] 1.01 | [5] 0.981 | [6] 0.996 | [7] 0.983 | [8] 0.959 | [9] 0.983 | [10] 0.963

COP(=S)(NC(C)C)Oc1ccccc1C(=O)OC(C)C (stereo not given)
inactive: [1] 1.07 | [2] 0.991 | [3] 0.93 | [4] 0.942 | [5] 1.04 | [6] 0.907 | [7] 0.872 | [8] 1.02 | [9] 1.01 | [10] 1.01

O=[N+]([O-])c1ccc(O)c([N+](=O)[O-])c1
inactive: [1] 1.07 | [2] 0.987 | [3] 0.939 | [4] 0.98 | [5] 0.867 | [6] 0.889 | [7] 0.946 | [8] 1 | [9] 0.973 | [10] 0.992

CCCN(CCC)c1c([N+](=O)[O-])cc(C(C)C)cc1[N+](=O)[O-]
inactive: [1] 1.12 | [2] 1.01 | [3] 0.978 | [4] 0.994 | [5] 0.991 | [6] 0.962 | [7] 1.03 | [8] 1.02 | [9] 0.991 | [10] 0.99

COP(=S)(OC)Oc1ccc(SC)c(C)c1
inactive: [1] 0.903 | [2] 0.943 | [3] 0.952 | [4] 1 | [5] 0.995 | [6] 1.03 | [7] 0.977 | [8] 0.963 | [9] 1.03 | [10] 0.977
